Consider four compounds from PubChem BioAssay (EPA / NIEHS).

Active and inactive are the calls of the source. The calls were made as follows: active = hit-call score of the fitted dose curve at least 0.9, where 1 is the maximum; inactive = score below 0.9.

Read-out in test [1]: TIMP metallopeptidase inhibitor 2 (TIMP2), TIMP2 (gene 7077)
The test is described as follows: BSK_KF3CT_TIMP2: BioMAP Diversity Plus: KF3CT Assay for TIMP metallopeptidase inhibitor 2 (TIMP2) Biomarker Activity (AID 2283071). Conditions: primary human keratinocytes with fibroblasts; actives raise or lower the signal. An outline of the steps:
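Chemicals were dosed onto human skin primary co-cultures of keratinocytes and foreskin fibroblasts, and TIMP-2 was measured by ELISA after 24 hours. Activity in either direction was fitted relative to DMSO.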

Read-out in test [2]: Transforming growth factor beta 1 (TGFb1), TGFB1 (gene 7040)
The test is described as follows: BSK_KF3CT_TGFb1: BioMAP Diversity Plus: KF3CT Assay for Transforming growth factor beta 1 (TGFb1) Biomarker Activity (AID 2283072). Conditions: primary human keratinocytes with fibroblasts; actives raise or lower the signal. An outline of the steps:
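KF3CT co-culture (keratinocytes + fibroblasts), 24 h exposure → TGF-b1 ELISA → bidirectional fit, DMSO = baseline. Parallel SRB total-protein staining (0.1% SRB, 10% TCA fixation, 560 nm) for cytotoxicity.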

Read-out in test [3]: C-C motif chemokine 2 (Homo sapiens) (UniProt P13500)
Description: BSK_KF3CT_MCP1: BioMAP Diversity Plus: KF3CT Assay for Monocyte Chemoattractant Protein 1 (MCP1/CCL2) Biomarker Activity (AID 2283073). Conditions: primary human keratinocytes with fibroblasts; actives raise or lower the signal. An outline of the steps:
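Human keratinocyte–foreskin fibroblast co-culture; MCP-1 measured by ELISA 24 h after dosing. Bidirectional fit vs DMSO; cytotoxicity tracked by SRB total protein in parallel cultures.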

Read-out in test [4]: Matrix Metallopeptidase 9 (MMP9), MMP9 (gene 4318)
Description: BSK_KF3CT_MMP9: BioMAP Diversity Plus: KF3CT Assay for Matrix Metallopeptidase 9 (MMP9) Biomarker Activity (AID 2283074). To be noted: primary human keratinocytes with fibroblasts; actives raise or lower the signal. In outline: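 Values come from bidirectional fitting relative to DMSO of MMP-9 levels, which were measured by ELISA. Measurements were taken 24 h after chemical dosing of a keratinocyte and foreskin fibroblast co-culture.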

Read-out in test [5]: urokinase plasminogen activator (uPA), PLAU (gene 5328)
Description: BSK_KF3CT_uPA: BioMAP Diversity Plus: KF3CT Assay for urokinase plasminogen activator (uPA) Biomarker Activity (AID 2283075). To be noted: primary human keratinocytes with fibroblasts; actives raise or lower the signal. In outline: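 Values derive from bidirectional fitting against DMSO controls. Keratinocyte/foreskin fibroblast co-cultures received chemical; 24 h later uPA was detected by ELISA, with SRB total-protein staining in parallel wells for overt cytotoxicity.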

Read-out in test [6]: CD40, CD40 (gene 958)
The test is described as follows: BSK_LPS_CD40: BioMAP Diversity Plus: LPS Assay for CD40 Biomarker Activity (AID 2283076). Conditions: primary human HUVEC with PBMC; actives raise or lower the signal. In outline:
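HUVEC plus PBMC co-culture stimulated with LPS; CD40 quantified by ELISA 24 h after compound dosing. Fitting was bidirectional relative to DMSO. SRB staining of parallel cultures flagged overt cytotoxicity.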

Read-out in test [7]: E-selectin (Homo sapiens) (UniProt P16581)
The test is described as follows: BSK_LPS_Eselectin: BioMAP Diversity Plus: LPS Assay for Eselectin Biomarker Activity (AID 2283077). Conditions: primary human HUVEC with PBMC; actives raise or lower the signal. An outline of the steps: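 Human umbilical vein endothelial cells co-cultured with PBMC under LPS stimulation; cell-surface E-selectin measured by ELISA 24 h after dosing. Change in either direction versus DMSO, with SRB total-protein staining in parallel cultures for cytotoxicity.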

Read-out in test [8]: Interleukin-8 (IL8), CXCL8 (gene 3576)
Description: BSK_LPS_IL8: BioMAP Diversity Plus: LPS Assay for Interleukin-8 (IL8) Biomarker Activity (AID 2283078). To be noted: primary human HUVEC with PBMC; actives raise or lower the signal. In outline:
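Human umbilical vein endothelial cells co-cultured with PBMC, LPS-stimulated, exposed to compound for 24 h. IL-8 quantified by ELISA; fitted in both directions against DMSO, with SRB total-protein staining of parallel cultures for cytotoxicity.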

The nature of test [9]: BSK_LPS_SRB: Viability Assessment in the BioMAP Diversity Plus: LPS Assay (AID 2283079).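 Also: total protein by sulforhodamine B absorbance as a cytotoxicity measure; measured one day after compound addition; fitted in both directions against DMSO so loss or gain of signal counts.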 To be noted: primary human HUVEC with PBMC. An outline of the steps:
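Co-culture of human umbilical vein endothelial cells and PBMC, read 24 h after dosing. Total protein by 0.1% SRB staining after 10% TCA fixation, absorbance at 560 nm; bidirectional fit against DMSO.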

Read-out in test [10]: Interleukin-1 alpha (IL1a), IL1A (gene 3552)
Description: BSK_LPS_IL1a: BioMAP Diversity Plus: LPS Assay for Interleukin-1 alpha (IL1a) Biomarker Activity (AID 2283080). To be noted: primary human HUVEC with PBMC; actives raise or lower the signal. In outline: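 Human umbilical vein endothelial cells co-cultured with PBMC and stimulated with LPS; IL-1a measured by ELISA 24 h after dosing. Bidirectional fitting against DMSO; cytotoxicity checked by SRB staining in parallel cultures.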

Read-out in test [11]: Monocyte Chemoattractant Protein-1 (MCP1), CCL2 (gene 6347)
The test is described as follows: BSK_LPS_MCP1: BioMAP Diversity Plus: LPS Assay for Monocyte Chemoattractant Protein-1 (MCP1) Biomarker Activity (AID 2283081). To be noted: primary human HUVEC with PBMC; actives raise or lower the signal. In outline: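 Human umbilical vein endothelial cells co-cultured with PBMC, LPS-stimulated; secreted MCP-1 measured by ELISA 24 h after compound addition. Bidirectional curve fitting against DMSO baseline; SRB total-protein staining in parallel cultures for cytotoxicity.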

The nature of test [12]: BSK_LPS_PGE2: BioMAP Diversity Plus: LPS Assay for Prostaglandin E2 (PGE2) Biomarker Activity (AID 2283082). To be noted: primary human HUVEC with PBMC; actives raise or lower the signal. An outline of the steps:
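Compounds were added to the LPS co-culture of endothelium and PBMC, and PGE2 was measured by ELISA after 24 h. Responses in either direction were fitted with DMSO as baseline.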

Read-out in test [13]: Tumor necrosis factor (Homo sapiens) (UniProt P01375)
The test is described as follows: BSK_LPS_TNFa: BioMAP Diversity Plus: LPS Assay for Tumour Necrosis Factor alpha (TNFa) Biomarker Activity (AID 2283085). Conditions: primary human HUVEC with PBMC; actives raise or lower the signal. An outline of the steps: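 Cells (umbilical vein endothelium plus peripheral blood mononuclear cells) were dosed with chemical, incubated 24 h, then TNFa was quantified by ELISA; values derive from bidirectional fitting with DMSO as baseline.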

Read-out in test [14]: Vascular cell adhesion molecule 1 (VCAM1), VCAM1 (gene 7412)
Description: BSK_LPS_VCAM1: BioMAP Diversity Plus: LPS Assay for Vascular cell adhesion molecule 1 (VCAM1) Biomarker Activity (AID 2283086). Conditions: primary human HUVEC with PBMC; actives raise or lower the signal. In outline: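 Cells are dosed in an LPS-stimulated endothelial/mononuclear co-culture and, after 24 h, VCAM-1 is quantified by ELISA. Activity in either direction is fitted relative to the DMSO negative control.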

Read-out in the next test: CD38, CD38 (gene 952)
The test is described as follows: BSK_SAg_CD38: BioMAP Diversity Plus: SAg Assay for CD38 Biomarker Activity (AID 2283087). Conditions: primary human HUVEC with PBMC; actives raise or lower the signal. An outline of the steps:
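CD38 quantified by ELISA (fluorescence) in a superantigen-activated endothelial cell–PBMC co-culture at 24 h post-dose. Activity fitted in both directions relative to DMSO; parallel SRB and Alamar Blue cytotoxicity read-outs.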

Read-out in test [15]: CD40, CD40 (gene 958)
The test is described as follows: BSK_SAg_CD40: BioMAP Diversity Plus: SAg Assay for CD40 Biomarker Activity (AID 2283088). Conditions: primary human HUVEC with PBMC; actives raise or lower the signal. In outline:
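HUVEC plus PBMC co-culture, superantigen-activated, with CD40 read by ELISA 24 h after dosing. Curves fitted in both directions against DMSO. Overt cytotoxicity checked by parallel SRB total-protein staining.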

Read-out in another test: CD69, CD69 (gene 969)
The test is described as follows: BSK_SAg_CD69: BioMAP Diversity Plus: SAg Assay for CD69 Biomarker Activity (AID 2283089). To be noted: primary human HUVEC with PBMC; actives raise or lower the signal. An outline of the steps:
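ELISA, fluorescence read-out: CD69 on human umbilical vein endothelial cell + PBMC co-culture, 24 h post-dosing. Gain or loss of signal fitted bidirectionally against DMSO baseline.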

Read-out in test [16]: Macrophage colony-stimulating factor (MCSF), CSF1 (gene 1435)
The test is described as follows: BSK_LPS_MCSF: BioMAP Diversity Plus: LPS Assay for Macrophage colony-stimulating factor (MCSF) Biomarker Activity (AID 2283083). To be noted: primary human HUVEC with PBMC; actives raise or lower the signal. In outline:
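HUVEC–PBMC co-culture, M-CSF measured by ELISA 24 h after chemical dosing. Fitted in both directions relative to DMSO as negative control; overt cytotoxicity assessed by SRB total-protein staining in parallel cultures.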

Chain of E-selectin (Homo sapiens) (P16581 whole entry, looked up): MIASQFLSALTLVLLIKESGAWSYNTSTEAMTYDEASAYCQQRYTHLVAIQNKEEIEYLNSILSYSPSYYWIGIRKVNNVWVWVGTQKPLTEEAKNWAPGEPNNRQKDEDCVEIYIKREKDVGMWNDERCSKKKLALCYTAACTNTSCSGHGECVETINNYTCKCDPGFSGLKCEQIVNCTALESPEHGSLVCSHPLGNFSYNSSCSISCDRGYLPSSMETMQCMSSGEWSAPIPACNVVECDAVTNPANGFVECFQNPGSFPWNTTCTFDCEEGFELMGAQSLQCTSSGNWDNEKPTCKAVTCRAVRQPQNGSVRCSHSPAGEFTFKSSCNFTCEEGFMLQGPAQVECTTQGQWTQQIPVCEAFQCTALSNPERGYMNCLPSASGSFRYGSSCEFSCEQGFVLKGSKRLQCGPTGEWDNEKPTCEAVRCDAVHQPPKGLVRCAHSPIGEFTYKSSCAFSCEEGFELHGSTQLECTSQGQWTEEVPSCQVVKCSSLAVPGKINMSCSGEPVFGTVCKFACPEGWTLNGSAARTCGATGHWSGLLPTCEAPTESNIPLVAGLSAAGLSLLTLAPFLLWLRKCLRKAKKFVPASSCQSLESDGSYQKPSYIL
Chain of Tumor necrosis factor (Homo sapiens) (P01375 whole entry, looked up): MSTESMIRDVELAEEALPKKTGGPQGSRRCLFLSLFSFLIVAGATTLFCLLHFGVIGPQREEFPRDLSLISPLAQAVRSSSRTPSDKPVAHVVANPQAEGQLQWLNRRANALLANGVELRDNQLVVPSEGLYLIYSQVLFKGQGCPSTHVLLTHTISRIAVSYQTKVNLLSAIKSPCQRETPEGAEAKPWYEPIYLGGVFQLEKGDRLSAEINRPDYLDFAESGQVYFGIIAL

As for `Cc1c([N+](=O)[O-])cc2c(c1[N+](=O)[O-])C(C)(C)CC2(C)C`, the result in test [1], in test [3], in test [4], in test [5], in test [7] and in test [8] was inactive. Moreover, the result in test [9], in test [10], in [11], in [12], in test [13] and in [14] was inactive. The outcome in the test with CD38, CD38 (gene 952) was “inactive”; with CD40, CD40 (gene 958) [15] it was “inactive”; in the test with CD69, CD69 (gene 969) it was “inactive”. Besides, the AC50 in [2] is 3.06 µM (active); with CD40, CD40 (gene 958) [6], 0.807 µM (active).
For `CCOP(=S)(S)OCC`, the outcome is “inactive” in [1]; “inactive” in test [2]; “inactive” in [3]; “inactive” in [4]; “inactive” in test [5]; “inactive” with CD40, CD40 (gene 958) [6]. Also, the result in test [7], in test [8], in [9], in test [11], in test [12] and in test [13] was inactive. The outcome in the test with CD38, CD38 (gene 952) is “inactive”; with CD40, CD40 (gene 958) [15], “inactive”; with CD69, CD69 (gene 969), “inactive”. For the same compound, the AC50 in test [10] is 36.6 µM (active).
Regarding `CCOS(=O)(=O)OCC`, the outcome is “inactive” in [1]; “inactive” in [2]; “inactive” in test [3]; “inactive” in test [4]; “inactive” in [5]; “inactive” in the test with CD40, CD40 (gene 958) [6]. The outcome in test [7], in test [8], in test [9], in test [10], in test [11] and in test [12] was inactive. Moreover, the outcome was “inactive” in test [16]; “inactive” in test [13]; “inactive” in [14]; “inactive” in the test with CD38, CD38 (gene 952); “inactive” with CD40, CD40 (gene 958) [15]; “inactive” with CD69, CD69 (gene 969).
Regarding `[N-]=[N+]=[N-]`, the outcome in test [1] is “inactive”; in test [2], “inactive”; in test [3] it was “inactive”; in test [4], “inactive”; in test [5], “inactive”; with CD40, CD40 (gene 958) [6], “inactive”. Further, the outcome in test [7], in test [8], in test [9], in test [10], in test [11] and in test [12] was inactive. For the same compound, the outcome is “inactive” in test [13]; “inactive” in the test with CD38, CD38 (gene 952); “inactive” with CD40, CD40 (gene 958) [15]; “inactive” in the test with CD69, CD69 (gene 969).
